Sampled rows, rich in hits. Any-hit rate of the full collection: about 2.4%.
Rpn11 inh = Rpn11 (human) deubiquitinase inhibition. O00487. human 26S proteasome, Ub4-pepOG fluorescence polarization; 20S core pre-blocked with epoxomicin. inhibition, % at 20 µM. 360,000 compounds, 0.59% hits. AID 588493;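 active means inhibition at 20 µM, scaled to each plate's controls, above about 33%, limit read from the data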
Target sequence (O00487 whole entry, looked up): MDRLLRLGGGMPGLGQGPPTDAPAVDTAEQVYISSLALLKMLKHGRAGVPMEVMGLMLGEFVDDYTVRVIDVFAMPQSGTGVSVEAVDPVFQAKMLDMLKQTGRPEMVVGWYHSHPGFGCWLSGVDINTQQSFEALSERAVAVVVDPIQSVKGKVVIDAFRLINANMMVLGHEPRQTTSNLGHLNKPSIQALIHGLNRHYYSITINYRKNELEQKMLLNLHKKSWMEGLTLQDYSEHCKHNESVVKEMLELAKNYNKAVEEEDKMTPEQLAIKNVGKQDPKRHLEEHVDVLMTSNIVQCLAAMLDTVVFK
PP5 inh = inhibitors of human protein phosphatase 5 (PP5). AID 1987. purified PP5c, OMFP substrate fluorescence. inhibition, % at 6.7 µM. P53041. 320,000 compounds, 0.18% hits;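 active means inhibition above the campaign's mean inhibition across all tested compounds plus 3 SD, cut at about 9.5% in these data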;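 further: 0% = DMSO only and 100% = 100 µM cantharidin control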
NadD block = NadD (S. aureus) enzyme inhibition | 360,000 compounds, 0.78% hits | AID 602399 | purified NadD enzyme, colorimetric absorbance read-out | inhibition, % at 20 µM; in the data active means inhibition above about 26%
PP1 counter = counter-screen for PP5 inhibitors: inhibitors of human PP1-alpha. AID 2235. 320,000 compounds, 0.9% hits. purified PP1alpha, OMFP fluorescence. P62136. inhibition, % at 6.7 µM;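 active means inhibition above the mean inhibition of all tested compounds plus 3 SD, computed separately for each screening campaign, cut at about 15% in these data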
Target sequence (P62136 whole entry, looked up): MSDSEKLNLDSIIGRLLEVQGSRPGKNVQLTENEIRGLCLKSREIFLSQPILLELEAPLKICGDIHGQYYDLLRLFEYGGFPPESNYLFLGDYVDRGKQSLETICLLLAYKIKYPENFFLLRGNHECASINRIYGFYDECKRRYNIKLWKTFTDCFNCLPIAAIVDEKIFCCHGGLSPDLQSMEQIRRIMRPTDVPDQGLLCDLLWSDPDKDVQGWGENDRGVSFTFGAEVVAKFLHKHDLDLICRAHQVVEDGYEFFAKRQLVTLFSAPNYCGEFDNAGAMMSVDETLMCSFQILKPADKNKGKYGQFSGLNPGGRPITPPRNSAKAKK
PREPL inhibitor = inhibitors of human prolyl oligopeptidase-like enzyme PREPL; recombinant PREPL, fluorescence polarization activity-based probe; 320,000 compounds, 0.68% hits; inhibition, % at 5.96 µM; Q4J6C6; in the data active means inhibition above about 43%;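 further: 0% = enzyme with DMSO and 100% = wells lacking enzyme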
NadD inh conf = NadD (S. aureus) inhibition, single concentration confirmation | shares compounds with NadD block | purified S. aureus NadD, colorimetric enzyme assay | inhibition, % at 20 µM | 2,000 compounds, 13% hits | AID 624309; in the data active means inhibition mostly above about 42%, no sharp cut-off; inactive means mostly below about 42%
* hit, by the source's call; / = not tested or not shown; ! = not confirmed by another sample.

SMILES	Rpn11 inh	PP5 inh	NadD block	PP1 counter	PREPL inhibitor	NadD inh conf
Cc1ccc(C)n1NC(=O)c1ccc(Cl)cc1Cl	4.0	-4.2	33.7*	11.4	7.1	26.6
Cc1nc(SCc2nc3ccc([N+](=O)[O-])cc3[nH]2)c2oc3ccccc3c2n1	-3.3	/	33.3*	/	10.6	3.0
CCOc1ccc(N2C(=O)/C(=C\c3ccc(OC)c(O)c3)S(=O)(=O)C2c2cccc([N+](=O)[O-])c2)cc1 (stereo not drawn)	-1.7	0.1	33.5*	1.5	-7.3	8.5
O=C(CSC(=S)N1CCN(c2ccccc2)CC1)Nc1nc(-c2ccccc2)c(-c2ccccc2)o1	-3.0	-3.9	35.2*	-0.3	8.6	2.3
Cc1nn(Cc2c(Cl)cccc2Cl)c(C)c1NC(=O)c1cn(-c2ccccc2)nc1-c1ccccc1	1.6	-0.3	33.8*	-0.1	-0.9	6.0
Clc1ccc2nc(-c3ccco3)c(Cc3ccsc3)n2c1	1.9	/	33.6*	/	/	17.5
O=C(Nc1cccc(N=Cc2cc(Br)cc(Br)c2O)c1)c1ccco1	15.5	-0.9	41.1*	-1.9	-1.1	20.9
c1ccc(OCCNc2nc(NCC3CC3)nc3cc(-c4ccccc4)sc23)cc1	-0.4	/	33.1*	/	/	19.0
NC(=O)c1c(NC(=O)COC(=O)CSc2nnc(-c3ccc(Cl)cc3)o2)sc2c1CCC2	18.3	0.7	39.5*	5.8	23.7	8.4
COc1cccc(NC(=O)N(C)C[C@@H]2OCc3cnnn3CCCC(=O)N([C@H](C)CO)C[C@@H]2C)c1	-4.8	/	-1.1	/	/	/
CCOC(=O)C1=C(O)/C(=C/c2ccc(CNC(=O)C(=O)Nc3ccc(C)cc3)o2)N=C1C	7.8	0.9	45.5*	0.1	9.8	5.7
COC(=O)c1ccccc1NS(=O)(=O)c1ccc2c3c(cccc13)C(=O)N2	2.0	5.8	0.5	3.6	-2.1	/
Cc1ccc(NS(=O)(=O)c2ccc(Cl)c(C(=O)Nc3cccc(C(=O)O)c3)c2)cc1	-3.3	-0.1	-9.5	0.4	-1.4	/
O=C(COC(=O)Cn1cc(C(F)(F)F)ccc1=O)Nc1ccc(Br)cc1F	-5.7	/	3.2	/	/	/
COc1ccc(CN(C(=O)c2ccc(C)cc2)C2CCS(=O)(=O)C2)cc1 (stereo not drawn)	-5.9	1.3	-0.8	-1.6	-1.2	/
C[C@@H]1CCCCO[C@H](CN(C)C(=O)Nc2ccc(F)cc2)[C@@H](C)CN([C@H](C)CO)C(=O)c2cc(N(C)C)ccc2O1	2.5	/	0.3	/	/	/
O=C(Nc1cc(Cl)ccc1Cl)P(=O)(O)c1ccccc1	3.7	/	1.9	/	/	/
Cc1sc2nc(C3CC3)nc(N3CCN(S(=O)(=O)c4ccc(F)cc4)CC3)c2c1C	11.9	1.1	35.0*	3.0	-11.1	6.3
CC(C)c1ccc2nc3sc(C(=O)N4CCc5ccccc5C4)c(N)c3cc2c1	/	1.0	24.5	0.2	16.3	/
CC(NC(=O)C1CCN(Cc2ccc(Oc3ccccc3)cc2)CC1)c1cccc2ccccc12 (stereo not drawn)	-1.4	/	7.6	/	/	/
Cc1cccc(N2CCN(C(=O)c3ccc4nc(-c5ccco5)c(-c5ccco5)nc4c3)CC2C)c1 (stereo not drawn)	0.8	6.5	41.8*	9.4	24.4	8.4
COC1CC(NC(C)=O)C(OC(=O)c2ccccc2)C(CBr)O1 (stereo not drawn)	-0.1	/	4.5	/	/	/
CCN(CC(=O)NC(C)(C)C)Cc1nc2c(Br)cc(Br)cc2c(=O)[nH]1	7.6	1.5	-5.2	1.0	-1.7	/
O=c1cc(/N=C/c2coc3c(ccc4ccccc43)c2=O)[nH]c(=S)[nH]1	0.2	1.5	64.7*	5.2	15.3	1.8
Cc1ccc(C(=O)OCC(=O)Nc2sc3c(c2C#N)CCCCC3)cc1NC(=O)c1ccco1	4.3	2.6	35.9*	4.4	2.8	11.6
SMILES	Rpn11 inh	PP5 inh	NadD block	PP1 counter	PREPL inhibitor	NadD inh conf
CCCCOc1ccc(N2C(=O)C(C)CNC2=S)cc1 (stereo not drawn)	-22.3	/	-1.0	/	/	/
CCCCCOc1ccc(/C=c2\sc3nc(=O)c(-c4ccccc4)nn3c2=O)cc1OC	-43.3	1.3	6.8	-2.7	3.2	/
O=C(/C=C/c1ccco1)NC(=S)Nc1cccc([N+](=O)[O-])c1	3.6	-1.4	39.2*	13.0	7.2	18.2
O=C(Nc1cccc(F)c1)N1CCc2nc(NCc3cccc(Oc4ccccc4)c3)ncc2C1	13.3	/	16.5	/	/	/
Cc1cc(C)c2sc(N(CCCN(C)C)C(=O)c3ccc(S(=O)(=O)N4CCc5ccccc5C4)cc3)nc2c1	7.3	5.2	10.8	7.8	4.4	/
COc1cccc(-n2c(SCC(=O)Nc3nc4ccccc4s3)nc3ccccc3c2=O)c1	/	0.9	/	-3.1	1.3	/
CCOCCCNC(=O)CCc1nnc2n(CCC(C)C)c(=O)c3ccccc3n12	-2.3	0.0	1.4	-0.4	2.6	/
CCCOc1ccc(N2C(=O)CC(N3CCN(CCN=CC4C(=O)CC(C)(C)CC4=O)CC3)C2=O)cc1 (stereo not drawn)	-2.8	1.9	-2.4	0.5	-0.7	/
O=c1nc2s/c(=C\c3ccc(-c4ccccc4[N+](=O)[O-])o3)c(=O)n2nc1-c1ccccc1	-21.8	/	35.7*	/	/	4.9
CC(C)(C)c1ccc(NC(=O)c2ccc3c(c2)S(=O)(=O)c2ccccc2C3=O)cc1	-2.2	1.6	27.9*	-2.6	-6.7	9.1
O=C(CN1CCc2ccccc21)Nc1ccc2c(c1)OCO2	2.5	3.7	56.4*	5.5	-10.5	7.6
COc1cccc(OC2(C)CCN(Cc3cccn3-c3nccs3)C2)c1 (stereo not drawn)	-6.4	/	-4.2	/	/	/
CC(C)(Sc1ccc(CCN(CCCCC2CCCCC2)C(=O)NC2CCCCC2)cc1)C(=O)O	13.3	2.1	46.3*	8.6	4.6	18.5
Cc1ccc(-c2cc(C(=O)N/N=C/c3ccc([N+](=O)[O-])o3)c3ccccc3n2)o1	-8.9	/	31.9*	/	/	8.4
COc1ccc(/C=C2/SC(=O)N(CCC(=O)Nc3ccc(S(=O)(=O)Nc4nccs4)cc3)C2=O)cc1	-3.9	4.0	68.6*	5.7	8.2	49.0*
Cn1nnnc1SCC(=O)Nc1nn(-c2ccccc2)nc1C(N)=O	-3.4	1.3	-4.1	-2.1	-3.5	/
CC1(C)CC(=O)C2=C(C1)c1c(ccc3ccccc13)NC2c1ccc(Br)o1 (stereo not drawn)	-2.6	2.0	37.2*	3.5	10.9	36.8
CC(C)CCCN1C(Nc2ccccc2)=NC[C@@H]1CC(C)C	-4.6	1.0	-1.5	-3.2	23.9	/
Cc1ccc(NC(=O)CN(C)Cc2nc3c(Br)cc(Br)cc3c(=O)[nH]2)cc1	23.4	1.1	28.7*	3.3	0.4	-1.1
Cc1ccccc1NC(=O)c1ccc(NS(=O)(=O)c2cc(C(C)(C)C)cc(C)c2C)cc1	5.3	4.6	41.4*	6.6	6.1	25.7

High-throughput results: PubChem BioAssay, several laboratories
